Records with an inconclusive call do not appear. Activity calls are given as the source filed them. The call rests on the fitted dose curve; in most records, active means well fitted inhibition curve with a large enough effect; inconclusive means small, poorly fitted or top-dose-only effect; inactive means flat fitted curve, though single readings scatter.

A short description of one experiment: qHTS for identification of novel therapeutic agents for treatment of microphthalmiaassociated transcription factor (MiT) renal cell carcinoma (RCC) (AID 1963991). The following applies: TFE3-RCC viability, CellTiter-Glo, 48 h; measured here: UOK124 Z-AUC; stronger effect = lower value. A digest of the protocol:
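Viability of three TFE3-fusion renal carcinoma lines measured by CellTiter-Glo after 48 h treatment with each of 1912 compounds at 11 concentrations. Responses scaled between DMSO (100%) and empty wells (0%) before curve fitting.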
A general note: qHTS replaces the single test concentration by a dilution series.
In turn, `CN(C)CCc1c[nH]c2ccc(C[C@H]3COC(=O)N3)cc12` displayed a z-score of -0.14.

Take `CCN(C)C(=O)Oc1cccc([C@H](C)N(C)C)c1`: the z-score was 0.446.

`CCn1cc(C(=O)O)c(=O)c2cc(F)c(N3CCN(C)CC3)cc21` registered a z-score of 0.298.

As for `CC(C)OC(=O)OCOP(=O)(CO[C@H](C)Cn1cnc2c(N)ncnc21)OCOC(=O)OC(C)C`, the z-score is 0.776.

`CCN(CC)CCn1c(=O)c(Cc2ccc(OC)cc2)nc2ccccc21` showed a z-score of 0.577.

As to `CN(Cc1cc(Br)cc(Br)c1N)C1CCCCC1`, the z-score was found to be 0.389.

For the molecule `COC(c1ccccc1)(c1ccccc1)[C@H](Oc1nc(C)cc(C)n1)C(=O)O`, the z-score was 0.918.

For the molecule `CCOc1cc(N)c(Cl)cc1C(=O)NCC1CN(Cc2ccc(F)cc2)CCO1` (stereo unspecified), the z-score was determined as 0.779.

Regarding `NNC(=O)c1ccncc1`, the z-score came out at 0.222.

`Nc1[nH]c(=O)ncc1F` came in with a z-score of 0.978.

The molecule `O=C(O)c1cc(=O)[nH]c(=O)[nH]1` displayed a z-score of 0.79.

As to `C#CCN[C@@H]1CCc2ccccc21`, the z-score came to 0.222.

In turn, `Cn1nnc2c(C(N)=O)ncn2c1=O` showed a z-score of 0.527.

As for `Cc1nnc(C(=O)NC(C)(C)c2nc(C(=O)NCc3ccc(F)cc3)c(O)c(=O)n2C)o1`, the z-score was 0.249.

The molecule `NC(=O)c1ccc2[nH]ccc2c1` came in with a z-score of 0.789.

`CC1=C(C(=O)O)N2C(=O)[C@@H](NC(=O)C(N)c3ccccc3)[C@H]2SC1` (stereo partly specified): the z-score turned out to be 0.228.

For `CCCCS(=N)(=O)CCC(N)C(=O)O` (stereo unspecified), the z-score is 0.527.

With `Cn1c(=O)c2c(ncn2CC(O)CO)n(C)c1=O` (stereo unspecified), the z-score was determined as 0.351.

Staying with this experiment, now noted: TFE3-RCC viability, CellTiter-Glo, 48 h; measured here: UOK145 Z-AUC; stronger effect = lower value.
The molecule `CN(C)CCc1c[nH]c2ccc(C[C@H]3COC(=O)N3)cc12` gave a z-score of 0.58.

`CCN(C)C(=O)Oc1cccc([C@H](C)N(C)C)c1` came in with a z-score of 1.29.

As to `CCn1cc(C(=O)O)c(=O)c2cc(F)c(N3CCN(C)CC3)cc21`, the z-score amounted to 0.753.

As to `CC(C)OC(=O)OCOP(=O)(CO[C@H](C)Cn1cnc2c(N)ncnc21)OCOC(=O)OC(C)C`, the z-score was 0.601.

For the molecule `CCN(CC)CCn1c(=O)c(Cc2ccc(OC)cc2)nc2ccccc21`, the z-score came out at 0.628.

In turn, `CN(Cc1cc(Br)cc(Br)c1N)C1CCCCC1` came in with a z-score of 1.53.

Molecule `COC(c1ccccc1)(c1ccccc1)[C@H](Oc1nc(C)cc(C)n1)C(=O)O` showed a z-score of 0.706.

Turning to `CCOc1cc(N)c(Cl)cc1C(=O)NCC1CN(Cc2ccc(F)cc2)CCO1` (stereo unspecified), the z-score was determined as 0.352.

On to `NNC(=O)c1ccncc1`, for which the z-score came to 0.436.

Molecule `Nc1[nH]c(=O)ncc1F` returned a z-score of 0.221.

On to `O=C(O)c1cc(=O)[nH]c(=O)[nH]1`, for which the z-score came out at 1.38.

The molecule `C#CCN[C@@H]1CCc2ccccc21` registered a z-score of 0.635.

With `Cn1nnc2c(C(N)=O)ncn2c1=O`, the z-score was 0.42.

For the molecule `Cc1nnc(C(=O)NC(C)(C)c2nc(C(=O)NCc3ccc(F)cc3)c(O)c(=O)n2C)o1`, the z-score was determined as 1.94.

Consider `NC(=O)c1ccc2[nH]ccc2c1`, for which the z-score was -0.184.

`CC1=C(C(=O)O)N2C(=O)[C@@H](NC(=O)C(N)c3ccccc3)[C@H]2SC1` (stereo partly specified) gave a z-score of 0.731.

`CCCCS(=N)(=O)CCC(N)C(=O)O` (stereo unspecified) registered a z-score of 0.0952.

In turn, `Cn1c(=O)c2c(ncn2CC(O)CO)n(C)c1=O` (stereo unspecified) had a z-score of 0.429.

A further experiment in a line: qHTS profiling for inhibitors of Plasmodium falciparum proliferation (AID 504749).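 Further: 0% = DMSO vehicle and full inhibition = artemisinin control; nearly all actives have a fitted effect of over 60% in size.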 To be noted: P. falciparum in erythrocytes, SYBR Green DNA, 72 h; at 12.8 µM (top of the series); parasite line A. A digest of the protocol:
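Parasite proliferation within erythrocytes, 72 h exposure. Endpoint: SYBR Green I fluorescence after overnight lysis at room temperature. Controls: 0.29 uM artemisinin, DMSO.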
In the case of `Nc1[nH]c(=O)ncc1F`, the activity, negative = inhibition is 6.35% (inactive).

As to `CCOC(=O)c1ccc(OC(=O)CCCCCN=C(N)N)cc1`, the activity, negative = inhibition was -3.04% (inactive).

As for `COC(=O)Nc1nc2ccc(C(=O)c3ccccc3)cc2[nH]1`, the activity, negative = inhibition was 5.97% (inactive).

The experiment is the same for the next values; noted with them: P. falciparum in erythrocytes, SYBR Green DNA, 72 h; at 12.8 µM (top of the series); parasite line B.
On to `Nc1[nH]c(=O)ncc1F`, for which the activity, negative = inhibition is 1.39% (inactive).

With `CCOC(=O)c1ccc(OC(=O)CCCCCN=C(N)N)cc1`, the activity, negative = inhibition is 4.29% (inactive).

On to `O=C(O)c1cn(C2CC2)c2cc(N3CCNCC3)c(F)cc2c1=O`, for which the activity, negative = inhibition was -28.9% (inactive).

As to `COC(=O)Nc1nc2ccc(C(=O)c3ccccc3)cc2[nH]1`, the activity, negative = inhibition is 9.61% (inactive).

The experiment is the same for the next values; noted with them: P. falciparum in erythrocytes, SYBR Green DNA, 72 h; at 28.7 µM (top of the series); parasite line A.
As for `CCc1cc(C(N)=S)ccn1`, the activity, negative = inhibition was -0.167% (inactive).

As to `CCN(C)C(=O)Oc1cccc([C@H](C)N(C)C)c1`, the activity, negative = inhibition was 3.53% (inactive).

As to `COc1c(N2CCNC(C)C2)c(F)cc2c(=O)c(C(=O)O)cn(C3CC3)c12` (stereo unspecified), the activity, negative = inhibition is -14.8% (inactive).

For `CC1=CC(=O)c2ccccc2C1=O`, the activity, negative = inhibition is -6.5% (inactive).

Consider `CN(Cc1cc(Br)cc(Br)c1N)C1CCCCC1`, for which the activity, negative = inhibition is -5.78% (inactive).

Consider `COc1ccc(-c2ccc3cc(C(=O)O)ccc3c2)cc1C12CC3CC(CC(C3)C1)C2`, for which the activity, negative = inhibition was 6.34% (inactive).

With `O=C(O)c1cc(=O)[nH]c(=O)[nH]1`, the activity, negative = inhibition was 24.2% (inactive).

Take `CC1=NN(c2ccccc2)C(=O)C1`: the activity, negative = inhibition was 3.27% (inactive).

Turning to `C#CCN[C@@H]1CCc2ccccc21`, the activity, negative = inhibition was 16.7% (inactive).

In the case of `Cn1nnc2c(C(N)=O)ncn2c1=O`, the activity, negative = inhibition was 6.45% (inactive).

In the case of `CC(N)C12CC3CC(CC(C3)C1)C2` (stereo unspecified), the activity, negative = inhibition was 7.36% (inactive).

Staying with this experiment, now noted: P. falciparum in erythrocytes, SYBR Green DNA, 72 h; at 28.7 µM (top of the series); parasite line B.
Consider `CCc1cc(C(N)=S)ccn1`, for which the activity, negative = inhibition is 3.61% (inactive).

On to `CCN(C)C(=O)Oc1cccc([C@H](C)N(C)C)c1`, for which the activity, negative = inhibition is 1.69% (inactive).

Turning to `COc1c(N2CCNC(C)C2)c(F)cc2c(=O)c(C(=O)O)cn(C3CC3)c12` (stereo unspecified), the activity, negative = inhibition is -1.5% (inactive).

As to `CCn1cc(C(=O)O)c(=O)c2cc(F)c(N3CCN(C)CC3)cc21`, the activity, negative = inhibition is -21.5% (inactive).

In the case of `CC1=CC(=O)c2ccccc2C1=O`, the activity, negative = inhibition was -23% (inactive).

On to `CN(Cc1cc(Br)cc(Br)c1N)C1CCCCC1`, for which the activity, negative = inhibition is -15.1% (inactive).

Turning to `COc1ccc(-c2ccc3cc(C(=O)O)ccc3c2)cc1C12CC3CC(CC(C3)C1)C2`, the activity, negative = inhibition was 6.13% (inactive).

With `O=C(O)c1cc(=O)[nH]c(=O)[nH]1`, the activity, negative = inhibition is 6.15% (inactive).

With `CC1=NN(c2ccccc2)C(=O)C1`, the activity, negative = inhibition is -12.4% (inactive).

On to `C#CCN[C@@H]1CCc2ccccc21`, for which the activity, negative = inhibition is 9.12% (inactive).

Take `Cn1nnc2c(C(N)=O)ncn2c1=O`: the activity, negative = inhibition is 3.99% (inactive).

As to `CC(N)C12CC3CC(CC(C3)C1)C2` (stereo unspecified), the activity, negative = inhibition is -12% (inactive).

These data come from PubChem BioAssay (NCATS).
